Screens (PubChem)
Hits are enriched below; roughly 2.3% of the tested compounds scored in any of these assays.
CHO-K1 Ca PAM = counter-screen for M1 PAMs: effect in parental CHO-K1 cells | AID 602247 | ATP EC20, Fluo-8 calcium fluorescence; 0% at ATP EC20, 100% at ATP max | activation, % at 3 µM | 360,000 compounds, 0.02% hits;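 active = activation above the run cutoff, the mean activation of all test compounds plus 3 SD, cut at about 40% in these data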;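 also: peak over basal fluorescence ratio in a 140 s read after ATP addition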
M1 PAM = human CHRM1 positive allosteric modulation; P11229; CHO-K1 hM1, Fluo-8 calcium fluorescence, ACh EC20; 0% = ACh EC20, 100% = maximal ACh; activation, % at 3 µM; 360,000 compounds, 0.088% hits; AID 588819; in the data active = activation above about 19%, passing the limit was not always enough
Target sequence (P11229 whole entry, looked up): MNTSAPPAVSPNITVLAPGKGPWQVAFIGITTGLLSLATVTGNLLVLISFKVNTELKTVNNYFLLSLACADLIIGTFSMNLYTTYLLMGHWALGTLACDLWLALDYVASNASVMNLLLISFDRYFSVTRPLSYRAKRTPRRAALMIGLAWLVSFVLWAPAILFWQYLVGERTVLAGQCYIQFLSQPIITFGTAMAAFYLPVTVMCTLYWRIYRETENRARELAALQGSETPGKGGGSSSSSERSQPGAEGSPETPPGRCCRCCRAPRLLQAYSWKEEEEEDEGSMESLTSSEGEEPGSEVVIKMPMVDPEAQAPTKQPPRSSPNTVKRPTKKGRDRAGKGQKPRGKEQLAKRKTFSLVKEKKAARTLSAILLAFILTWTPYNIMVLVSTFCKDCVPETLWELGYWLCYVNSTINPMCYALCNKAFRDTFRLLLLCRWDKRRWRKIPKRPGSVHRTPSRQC
CHRM1 antagonist = antagonists of human M1 muscarinic receptor. inhibition, % at 3 µM. CHO-K1 hM1, Fluo-8 calcium fluorescence, ACh EC80 antagonist. 360,000 compounds, 1.3% hits;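 active = percent inhibition above its own plate's cutoff, namely the mean of that plate's compound wells plus 3 SD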;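 also: peak over basal fluorescence ratio during 140 s after agonist addition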
M1 ag = agonists of human M1 muscarinic receptor | CHO-K1 hM1, Fluo-8 calcium fluorescence, agonist mode; 0% DMSO, 100% acetylcholine EC100 | activation, % at 3 µM | 360,000 compounds, 0.33% hits | AID 588814;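 active = activation above the run's mean compound activation plus 3 SD, cut at about 16% in these data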;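 also: peak over basal fluorescence ratio within a 140 s kinetic read after compound addition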
CHO-K1 Ca ag = counter-screen for M1 agonists: effect in parental CHO-K1 cells; Fluo-8 calcium fluorescence; scaled to maximal ATP response, vehicle zero; 360,000 compounds, 0.48% hits; activation, % at 3 µM; in the data active = activation above about 15%;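 also: untransfected CHO-K1 host cells lacking M1 receptor as counterscreen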
CHO-K1 Ca antag = M1 antagonist counterscreen hit in parental CHO-K1 cells | 360,000 compounds, 0.6% hits | AID 602250 | ATP-induced calcium, Fluo-8 fluorescence | inhibition, % at 3 µM;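 active = inhibition above a per-plate cutoff, the plate's mean sample inhibition plus 3 SD, cut at about 24% in these data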
A number is an active result; 0 = inactive; - = not tested or not shown.

SMILES	CHO-K1 Ca PAM	M1 PAM	CHRM1 antagonist	M1 ag	CHO-K1 Ca ag	CHO-K1 Ca antag
O=C(CC(=O)N/N=C/c1ccccc1)NCc1ccccc1	0	0	0	0	17	0
CCNc1ccc2noc3c2c1C(=O)c1ccccc1-3	0	0	36	75	51	27
CC1(c2ccc(OC(F)F)cc2)NC(=O)N(CC(=O)Nc2cccnc2Cl)C1=O (stereo not given)	0	0	0	43.9	33.0	0
CCCc1nnc(NC(=O)CSc2nc3ccccc3[nH]2)s1	0	0	0	0	0	30
COc1cc(OC)c(OC)cc1CNC(=O)c1cccc(S(=O)(=O)N2CCc3ccccc3C2)c1	0	0	36	0	0	0
CC(C)[C@H](NS(=O)(=O)c1ccccc1)C(=O)Nc1ccccc1N1CCOCC1	0	0	0	0	0	0
Cn1nnnc1SCC(=O)NCCc1ccc(Cl)cc1	0	0	0	0	0	0
COc1cc(C(CCN2CCCCC2)c2c(OC)cc(OC)c3c(C)cc(=O)oc23)cc(OC)c1OC (stereo not given)	0	0	0	0	0	0
Cc1ccc(S(=O)(=O)N2CCCCC2)cc1NC(=O)CSc1nnc(C2CC2)n1C	0	0	0	0	0	0
Cn1nccc1C(=O)Oc1ccc(/C=N/NC(=O)c2ccccc2O)cc1	0	0	0	0	0	0
Cc1cc(C)c(C#N)c(SCSCc2ccccc2)n1	0	0	0	0	0	0
O=C(N[C@@H](Cc1ccccc1)C(=O)N1CCC2(CC1)NCCc1[nH]cnc12)c1cccc(Br)c1	0	0	39	0	0	0
NC1=NC[C@H](Cc2ccc(O)cc2)N1CCC12CC3CC(CC(C3)C1)C2	0	0	37.2	0	0	0
CCC(=O)Nc1nc(-c2ccc3c(c2)OCCO3)cs1	0	0	0	0	0	0
COc1cc(OC)cc(C(=O)N[C@H](C(=O)Nc2cc(F)ccc2C)C(C)C)c1	0	0	0	0	0	0
COc1ccc2[nH]c3c(=O)n(N)c(=O)[nH]c3c2c1	0	0	0	0	0	0
CC(C(=O)Nc1ccc(OCc2ccccc2)cc1)N1CCCC1 (stereo not given)	0	0	49	0	0	0
CCOC(=O)c1c(C)oc2ccc(NS(=O)(=O)c3ccc(C(=O)O)cc3)cc12	0	0	0	0	0	0
Clc1ccc(C2=Nn3c(nnc3-c3cccnc3)SC2)s1	0	0	0	0	0	27
OCCC1CN(Cc2nc(-c3ccccc3)cs2)CCN1C1CCCC1 (stereo not given)	0	0	45.0	0	0	0
CN(C)CCCN(C(=O)c1ccco1)c1nc2c(F)cc(F)cc2s1	0	0	0	0	0	0
O=C(Nc1ccc(Oc2cccnc2)cc1)C1CCN(Cc2cc(Cl)ccc2O)CC1	0	0	0	0	0	0
CC(CCCN1CCCC1)Nc1ccnc2cc(Cl)ccc12 (stereo not given)	0	0	57.6	0	0	0
CC(C)CC(N)c1csc(Nc2ccc(C(F)(F)F)cn2)n1 (stereo not given)	0	0	0	0	0	0
COc1ccc(CCNC(=O)c2cc3ccc(Cl)cc3nc2N)cc1	0	-	-	-	0	33
SMILES	CHO-K1 Ca PAM	M1 PAM	CHRM1 antagonist	M1 ag	CHO-K1 Ca ag	CHO-K1 Ca antag
Cc1cccc(NC(=O)C2CCCN2/C=C/C(=O)C(F)(F)F)c1C (stereo not given)	0	0	0	0	0	0
CC(NC(=S)Nc1cccc(C(F)(F)F)c1)C(C)(C)C (stereo not given)	0	0	46	0	0	0
COc1ccccc1NC(=O)C1C2C=CC(C2)C1C(=O)NCc1cccnc1 (stereo not given)	0	0	0	0	0	25.6
CCOC(=O)C1CCCN(C(=O)c2cccc(NC(=O)C(CC)CC)c2)C1 (stereo not given)	0	0	0	0	0	24.0
c1ccc(-c2ccccc2OCCOCCN2CCCCC2)cc1	0	0	0	0	0	0
COCCNC(=O)CCc1nnc(C2(c3ccc(Cl)cc3)CCC2)o1	0	0	0	0	16	0
CC(C)(C)NC(=O)C(c1ccc(F)cc1)N(Cc1ccccc1Cl)C(=O)c1ccn[nH]1 (stereo not given)	0	0	0	0	0	0
Cc1cccc(CSC(=N)N)c1	0	0	0	0	0	0
O=C(COC(=O)c1ccc(F)cc1F)NC1CC1	0	0	0	0	0	30
CC(CN1CCCCC1)OC(=O)c1cccc(F)c1 (stereo not given)	0	0	0	0	0	0
OC(CCN1CCCC1)(c1ccccc1)C1CCCCC1 (stereo not given)	0	0	97	0	0	0
CCc1sc(C(=O)NCCc2ccc(S(N)(=O)=O)cc2)cc1Br	0	0	0	0	0	29
Cc1cccc(/C=N/NC(=O)c2ccc(Br)cc2)c1	0	0	0	0	17	0
CCCC(=O)Nc1ccc(NC(=O)c2ccccc2Cl)nc1	0	0	0	0	0	23.7
C[C@@H](CN1C2=NC[C@H](Cc3ccccc3)N2C[C@H]1Cc1ccc(O)cc1)NC(=O)CCC1CCCCC1	0	0	40.0	0	0	0
CN1/C(=C\C(=O)c2cncc(Br)c2)C(C)(C)c2ccccc21	0	0	0	0	0	23.9
Cc1ccc(CNC(=O)C(=O)NCC2OCCN2S(=O)(=O)c2ccc(Cl)cc2)cc1 (stereo not given)	0	0	0	0	0	0
CC(=NNc1nc2ccccc2o1)c1cc2ccccc2cn1	0	0	0	0	0	0
CC(=O)Nc1ccc(NC(=O)c2c(-c3ccccc3)noc2C)cn1	0	0	0	0	0	0
Cc1nc(S(=O)(=O)N2CCN(C3c4ccccc4-c4ccccc43)CC2)cn1C	0	0	0	0	0	0
CCCCN1CCCCC1C(=O)Nc1c(C)cc(C)cc1C (stereo not given)	0	0	0	0	0	30
CSc1ccc(CN(C)C(=O)C(Cc2ccccc2)NC(=O)c2ccccc2)cc1 (stereo not given)	0	0	44.0	0	0	0
COc1cc(OC)c(Nc2cc(C)nc3nc(C)nn23)cc1Cl	0	0	103	0	0	0
Cc1ccc(Nc2nc(N)nc(CN3CCN(c4ccccc4F)CC3)n2)cc1	0	0	0	0	0	0
O=c1[nH][nH]c2c1[C@H](c1ccccc1)O[C@H](C1CCCCC1)C2	0	-	-	-	0	0
Cc1[nH]n2c(=O)c(C#N)c(-c3ccccc3)nc2c1-c1ccccc1	0	0	0	0	0	28
Cc1ccc(NC(=O)CSC2=C(C#N)C(c3ccco3)CC(=O)N2)cc1 (stereo not given)	0	0	0	0	0	0
COc1ccc(-c2sc3cc4c(cc3c2-c2ccc(OCCN3CCCCC3)cc2)OCO4)cc1	0	0	0	0	0	0
